The whole screen tested about 320,000 compounds, of which about 1,300 (0.41%) were called active. Another 3% or so got no clear call; they are omitted. No rule for the calls is given here. The list is a sample of the results. Measured potencies and affinities stand elsewhere.
Experiment: growth inhibition of non-replicating M. tuberculosis (AID 488890);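 also: plate controls were DMSO cells for no effect and high antibiotic wells for full effect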
Conditions: Mycobacterium tuberculosis non-replicating, at 25 µM, stronger effect = higher value
`Cc1nn2c(NCCCn3ccnc3)cc(C(C)C)nc2c1-c1ccccc1` gave an inhibition of 75.8%.
Work on `CCCc1cc(N2CCN(c3ccccn3)CC2)n2nc(C)c(-c3ccccc3)c2n1` yielded an inhibition of 2.63%.
`CC(=O)Nc1ccc(Nc2cc(C(C)C)nc3c(-c4ccccc4)c(C)nn23)cc1` showed an inhibition of 5.77%.
Work on `CCCc1cc(N2CCCC2)n2nc(C)c(-c3ccccc3)c2n1` yielded an inhibition of 43.4%.
Molecule `Cc1cc(NC2CCCC2)n2ncc(-c3ccccc3)c2n1` has an inhibition of 36.8%.
`Cc1cc(NCc2ccccc2)n2ncc(-c3ccccc3)c2n1` gave an inhibition of 14.7%.
With `Cc1cc(NCCCn2ccnc2)n2nc(C)c(-c3ccc(Cl)cc3)c2n1` the inhibition was -1.28%.
With `CC(=O)Nc1ccc(Nc2cc(C)nc3c(-c4ccc(Cl)cc4)c(C)nn23)cc1` the inhibition was 2.43%.
`Nc1cc(N2CCNCC2)c([N+](=O)[O-])cc1Cl` showed an inhibition of 6.14%.
Molecule `Cc1ccc(CNC(=O)C2CCCN(C(=O)N(C)C)C2)cc1` (stereo not given) has an inhibition of -2.88%.
Molecule `C=CCN1C(=O)c2ccc(C(=O)OCC(=O)Nc3ccccc3OC)cc2C1=O` has an inhibition of -2.33%.
`CC(=O)c1cc(CN2CCN(Cc3ccccc3)C(CCO)C2)cs1` (stereo not given) gave an inhibition of 1.86%.
Work on `Cc1cc(C(=O)N(C)CC(=O)Nc2ccc(Cl)c(C(F)(F)F)c2)no1` yielded an inhibition of 6.97%.
Molecule `Cc1c(NC(=O)COC(=O)Cn2cc(C(F)(F)F)ccc2=O)cccc1[N+](=O)[O-]` has an inhibition of -1.08%.
In the case of `Cc1cc(C)n2nc(SCC(=O)N(Cc3ccccc3)C3CCS(=O)(=O)C3)nc2n1` (stereo not given), the inhibition is reported as -1.73%.
`Cc1cc(NCCC(C)C)n2nc(C)c(-c3ccccc3)c2n1` gave an inhibition of 49.1%.
In the case of `Cc1cc(Nc2ccccc2)n2nc(C)c(-c3ccccc3)c2n1`, the inhibition is reported as 15.2%.
In the case of `O=C(CCc1ccccc1)NNC(=O)c1cc(Cl)ccc1O`, the inhibition is reported as -5.64%.
In the case of `O=C(CC(=O)c1ccccc1)Nc1ccc(Cl)cc1`, the inhibition is reported as 51.8%.
`Cc1ccc(O)c(C(=O)CC(=O)c2cccc(F)c2)c1` gave an inhibition of -5.71%.
`COc1ccc(C(=O)CC(=O)c2ccccc2O)cc1OC` gave an inhibition of 22.7%.
For `C/C(=N\NC(=O)CNc1cccc(Cl)c1C)C1CC1`, the inhibition was 2.17%.
`CC(=O)Nc1ccc(C(=O)N2CCN(S(=O)(=O)c3ccc4c(c3)OCCCO4)CC2)cc1` showed an inhibition of -1.17%.
`Cc1sc(NC(=O)C2=COCCO2)nc1-c1ccc(Cl)cc1` gave an inhibition of 3.57%.
`c1ccc(CN2CCN(c3cnc4ccccc4n3)CC2)cc1` showed an inhibition of 3.95%.
For `COc1cc(OC)cc(C(=O)NC(=S)NNC(=O)[C@H]2C[C@@H]2c2ccccc2)c1`, the inhibition was 78.5%.
Work on `COc1cc(C(=O)NC(=S)NNC(=O)[C@H]2C[C@@H]2c2ccccc2)cc(OC)c1OC` yielded an inhibition of 62.4%.
In the case of `CC(=O)NCCc1nc2cc(NS(=O)(=O)c3ccc(Cl)cc3)ccc2n1C`, the inhibition is reported as -19.6%.
Work on `COCCCN(CC(=O)Nc1ccc(F)cc1)S(=O)(=O)c1cccs1` yielded an inhibition of 5.35%.
In the case of `NNC(=O)/C(=C/c1cccs1)NC(=O)c1ccccc1Cl`, the inhibition is reported as 1.61%.
`Nc1ccc(C(=O)Nc2ccc(OC(F)(F)C(F)F)c(NC(=O)c3ccc(N)cc3)c2)cc1` showed an inhibition of 20.7%.
For `CCN(CC)S(=O)(=O)c1ccc(NS(=O)(=O)c2ccc(OC)c([N+](=O)[O-])c2)cc1`, the inhibition was -6.27%.
For `CCCCCCCCC(=O)N1CCN(c2cc3c(cc2F)c(=O)c(C(=O)O)cn3CC)CC1`, the inhibition was 62.8%.
`O=C(O)c1cn(C2CC2)c2cc(N3CCN(S(=O)(=O)c4ccc5c(c4)OCCO5)CC3)c(F)cc2c1=O` showed an inhibition of 79.5%.
`CCn1cc(C(=O)NN)c(=O)c2cc(F)c(N3CCN(C)CC3)cc21` showed an inhibition of -3.82%.
For `CCOC(=O)c1cn(CC)c2cc(N3CCN(C)CC3)c(F)cc2c1=O`, the inhibition was -0.72%.
`CCCCCCCC(=O)N1CCN(c2cc3c(cc2F)c(=O)c(C(=O)O)cn3CC)CC1` showed an inhibition of 72.9%.
Molecule `CCCCCCCCCC(=O)N1CCN(c2cc3c(cc2F)c(=O)c(C(=O)O)cn3CC)CC1` has an inhibition of 6.5%.
`CCc1ccc(/C=N/NC(=O)Cc2ccc(OC)c(OC)c2)s1` gave an inhibition of 9.54%.
`COC(=O)C1=C2SC(C)C(=O)N2C(N)=C(C#N)C1c1ccc(OC)c(OC)c1` (stereo not given) gave an inhibition of 5.18%.
`CC(=O)c1ccc(NC(=O)CCC(=O)OCC(F)(F)C(F)F)cc1` gave an inhibition of -4.72%.
With `CC(=O)Nc1ccccc1OCc1cnc(Cl)s1` the inhibition was 21%.
With `Cc1cc(S(=O)(=O)Nc2cc(C)c(O)c(C)c2)c(C)s1` the inhibition was 13%.
For `COc1ccc(-c2cc(NCCc3ccncc3)n3ncnc3n2)cc1`, the inhibition was 24.4%.
Molecule `COc1ccc(-c2cc(NCc3ccccn3)n3ncnc3n2)cc1` has an inhibition of 55.9%.
With `C[C@H](CO)N1C[C@H](C)[C@@H](CN(C)S(=O)(=O)c2ccccc2)Oc2ccc(NC(=O)C3CC3)cc2C1=O` the inhibition was 6.81%.
For `Cc1cc(Br)ccc1SCC(=O)OCC(=O)NC1CCCC1`, the inhibition was 35.6%.
With `O=C(Nc1ccc(N2CCCCC2)cc1)c1cc([N+](=O)[O-])cc([N+](=O)[O-])c1` the inhibition was 14.1%.
With `CC(=O)Nc1ccc(C(=O)NNC(=O)c2cc([N+](=O)[O-])cc([N+](=O)[O-])c2)cc1` the inhibition was 16.3%.
Molecule `Cc1csc(NC(=O)c2ccc(C(=O)Nc3nc(C)cs3)cc2)n1` has an inhibition of -7.26%.
Work on `Cc1csc(NC(=O)c2ccc(C)c([N+](=O)[O-])c2)n1` yielded an inhibition of 5.36%.
Molecule `O=C(Nc1ccc(NC(=O)c2cccc([N+](=O)[O-])c2)cc1)c1cccc([N+](=O)[O-])c1` has an inhibition of -7.47%.
Molecule `COc1ccc(NC(=O)c2cc([N+](=O)[O-])ccc2N2CCCCC2)cc1` has an inhibition of -7.4%.
`COc1ccc(NC(=O)c2cc([N+](=O)[O-])ccc2N2CCCC2)cc1` gave an inhibition of -2.99%.
Molecule `O=C(Nc1ccc([N+](=O)[O-])cc1)c1cncc(Br)c1` has an inhibition of 13.8%.

Source: PubChem BioAssay AID488890 (Southern Research Specialized Biocontainment Screening …, 2010)
